From PubChem BioAssay (EPA / NIEHS)
Results filed as inconclusive are left out. Active and inactive are the calls of the source. How the source made its calls: active means hit-call score of the fitted dose curve at least 0.9, where 1 is the maximum; inconclusive means response in the unintended direction; inactive means score below 0.9.

Tests used:
[1] = molecular target: Estrogen receptor (Homo sapiens) (UniProt P03372); experiment: CCTE_Deisenroth_AIME_96WELL_LUC_Active: CCTE's 96-well Estrogen Receptor Transactivation Assay with AIME metabolic competence (ERTA luciferase; metabolism positive), Deisenroth Lab (AID 2284023)
Method in brief: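 Chemicals pre-incubated 2 h with alginate-immobilized phenobarbital/beta-naphthoflavone-induced male Sprague Dawley rat liver S9, then medium transferred to VM7Luc4E2 cells for 24 h luciferase read-out. 10-point series 0.002 - 200 uM; fitted relative to 17beta-estradiol.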

[2] = molecular target: Estrogen receptor (Homo sapiens) (UniProt P03372); experiment: CCTE_Deisenroth_AIME_96WELL_LUC_Inactive: CCTE's 96-well Estrogen Receptor Transactivation Assay without AIME metabolic competence (ERTA luciferase; metabolism negative), Deisenroth Lab (AID 2284025)
Method in brief: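 VM7Luc4E2 breast cells, luciferase read 24 h after dosing with medium pre-incubated 2 h on alginate-water lids (metabolism negative). 10-point series 0.002–200 uM, single technical replicate, n≥4; fit relative to 17beta-estradiol.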

[3] = CCTE_Deisenroth_AIME_96WELL_CTox_Active: Cytotoxicity Assessment (CTOX) in CCTE's 96-well Estrogen Receptor Transactivation Assay with AIME metabolic competence (metabolism positive), Deisenroth Lab (AID 2284028)
Method in brief: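 Chemicals (0.002–200 uM) were first incubated 2 h with alginate-immobilized phenobarbital/beta-naphthoflavone-induced male rat liver S9; conditioned medium then went onto VM7Luc4E2 cells for 24 h, with viability read by protease-substrate fluorescence, fitted bidirectionally.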

[4] = CCTE_Deisenroth_AIME_96WELL_CTox_Inactive: Cytotoxicity Assessment (CTOX) in CCTE's 96-well Estrogen Receptor Transactivation Assay without AIME metabolic competence (metabolism negative), Deisenroth Lab (AID 2284029)
Method in brief: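 Chemicals (0.002 - 200 uM, 10 points) incubated 2 h with alginate-water microspheres (no S9), then medium moved onto VM7Luc4E2 cells for 24 h. Viability by protease-substrate cleavage to fluorescent probe; bidirectional fitting.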

Sequence of Estrogen receptor (Homo sapiens) (P03372 whole entry, looked up): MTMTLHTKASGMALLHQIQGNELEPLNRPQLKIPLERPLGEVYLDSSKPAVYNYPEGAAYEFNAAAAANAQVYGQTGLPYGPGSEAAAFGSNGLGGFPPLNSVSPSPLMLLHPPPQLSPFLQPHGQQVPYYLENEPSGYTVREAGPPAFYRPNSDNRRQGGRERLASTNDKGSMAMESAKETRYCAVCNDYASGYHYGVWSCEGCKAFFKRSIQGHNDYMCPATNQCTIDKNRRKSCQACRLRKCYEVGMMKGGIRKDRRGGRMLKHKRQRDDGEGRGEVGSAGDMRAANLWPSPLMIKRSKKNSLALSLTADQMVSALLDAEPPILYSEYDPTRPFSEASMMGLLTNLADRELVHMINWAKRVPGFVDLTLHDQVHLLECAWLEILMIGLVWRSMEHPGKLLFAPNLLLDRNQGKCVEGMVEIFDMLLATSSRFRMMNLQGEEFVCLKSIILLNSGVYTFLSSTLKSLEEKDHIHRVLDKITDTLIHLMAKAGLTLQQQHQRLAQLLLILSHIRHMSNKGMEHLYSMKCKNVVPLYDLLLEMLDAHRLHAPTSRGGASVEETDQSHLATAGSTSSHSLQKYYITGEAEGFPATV

With `O=C(C=Cc1ccccc1)c1ccccc1` the AC50 [1] was 31.9 µM (active), the AC50 [2] was 28.2 µM (active) and the outcome [3] was “inactive”. For the same compound, the AC50 [4] was 114 µM (active).
